# A selection: hits, their analogues and other compounds. The true share with any hit is near 9.3%.
# HCMV antiviral: qHTS Assay for inhibitors of the human cytomegalovirus (HCMV). HFF cells, HCMV-luciferase reporter, 72 h; hits give low values. activity change, negative = inhibition, % at 57.5 µM. actives 4.5% (n = 410,000). AID 1259415, 2018; in the data active = activity change below about -60%; inconclusive = no clear call, values can overlap the other calls; inactive = above about -39%
#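 HFF cells seeded 16 h at 37C, treated with compounds, infected with luciferase-reporter HCMV at MOI 1 PFU/cell; luciferase read at 72 h post infection, normalized to buffer-only and Salinomycin controls.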
# Vaccinia mCherry: qHTS for Stage-Specific Inhibitors of Vaccinia Orthopoxvirus: mCherry Reporter Primary qHTS. Vaccinia virus mCherry reporter infection, fluorescence. Potency, µM (series often up to 36.5 µM), without a hit: at the highest dose activity change, negative = inhibition, most hits filed as inhibitors. actives 0.63% (n = 310,000); calls by dose curve; tested in A549 cells; also: potency is read from the fitted curve at half-maximal effect; nearly all actives have a fitted effect of over 35% in size
# Sm TGR block: qHTS Assay for the Inhibitors of Schistosoma Mansoni Peroxiredoxins; Potency, µM (titrated, usually from 114 µM), inactives show top-dose activity change, negative = inhibition, usual class: inhibitors; Schistosoma mansoni thioredoxin glutathione reductase (TGR), Q962Y6; purified TGR, DTNB reduction, TNB absorbance 405 nm; AID 485364, 2010; actives 3% (n = 360,000); also: potency is read from the fitted curve at half-maximal effect; nearly all actives have a fitted effect of over 60% in size
#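 First, TGR (20 nM dispensed) and NADPH were mixed with compound. Second, a 15 min room-temperature incubation followed. Third, further NADPH and then DTNB were added to start the reaction. Finally, TNB absorbance was monitored kinetically.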
# HCV inhibitor: qHTS Assay for Inhibitors of Hepatitis C Virus (HCV) | Huh7.5.1 HCVcc-Cre infection, luciferase reporter, 44 h | Potency, µM (doses to about 41.8 µM), without a hit: at the highest dose activity change, negative = inhibition, most hits filed as inhibitors | actives 3.4% (n = 340,000) | AID 651820, 2012; also: potency is read from the fitted curve at half-maximal effect
#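 After 44 h co-culture of compound, cells and HCVcc-Cre (~0.5 moi), substrate is added for 15 min at room temperature and luciferase measured over 15 sec. Cells were seeded at 1,000/well and pre-cultured 4 h.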
# Vaccinia Venus: qHTS for Stage-Specific Inhibitors of Vaccinia Orthopoxvirus: Venus Reporter Primary qHTS; Potency, µM (top dose mostly 36.5 µM), for the others: top-dose activity change, negative = inhibition, actives largely listed as inhibitors; Vaccinia virus Venus reporter expression, fluorescence; actives 0.46% (n = 330,000); calls by dose curve; tested in A549 cells; also: potency is read from the fitted curve at half-maximal effect; nearly all actives have a fitted effect of over 30% in size
# FMDV inh: High Throughput Screening for Foot and Mouth Disease Virus Antivirals. FMDV antiviral cell-based qHTS. Potency, µM (highest dose often 57.9 µM), for the others: top-dose activity change, negative = inhibition, usual class: inhibitors. actives 1.2% (n = 410,000). AID 1159524, 2015; calls by dose curve; tested in HEK293T cells; also: read-out not given here; potency is read from the fitted curve at half-maximal effect; nearly all actives have a fitted effect of over 45% in size
# * hit, by the source's call; i = inactive; ? = inconclusive; / = no result given; [ ] = remark or other dose. Unless noted, calls follow the shape of the dose curve; as a rule, active = well fitted curve in the direction sought with a large enough effect; inconclusive = small, poorly fitted or top-dose-only effect, or another doubt; inactive = no such curve, though single readings can be large; an effect the other way counts as inactive or inconclusive. % is scaled to controls: 0 for no effect and ±100 for the full control effect.
SMILES,HCMV antiviral,Vaccinia mCherry,Sm TGR block,HCV inhibitor,Vaccinia Venus,FMDV inh
O=C1CC(N2CCN(Cc3ccc4c(c3)OCO4)CC2)C(=O)N1c1cccc(Cl)c1 (stereo not drawn),-23.9,-16.2%,50.1µM*,12.0%,0.2%,/
C=C1C(=O)O[C@@H]2C[C@@H](C)[C@@H]3C=CC(=O)[C@@]3(C)[C@@H](OC(=O)CC(=O)O[C@H]3[C@@H]4C(=C)C(=O)O[C@@H]4C[C@@H](C)[C@@H]4C=CC(=O)[C@]43C)[C@H]12,-98.0*,?,1.12µM*,1.12µM*,2.51µM*,?
CSc1ncc(/C=C2/C(=O)NC(=O)N(C3CCCCC3)C2=O)cn1,196.0,/,5.01µM*,25.3%,-16.9%,0.0%
Cc1cccc(C(=O)Nc2nc(-c3nnn(-c4cc(C)ccc4C)c3C)ns2)c1,-62.3*,-23.4%[7.34 µM],3.7%,/,-25.1%[7.34 µM],?
CC(C)(C)c1cc(-c2n[nH]c(=S)n2-c2ccccc2F)n[nH]1,18.3,?,1.7%,-10.9%,-15.4%[7.34 µM],49.6%
CCN(CC)c1ccc(N=Cc2c(O)n(CCc3ccc(OC)c(OC)c3)c(=O)[nH]c2=O)cc1,30.7,-14.3%,-1.6%,15.6%,-7.4%,6.31µM*
Cc1csc(CN(C)C(=O)CC2C(=O)NCCN2Cc2ccc(-c3ccccc3)cc2)n1 (stereo not drawn),-29.4,?,11.4%,5.5%,-3.6%,?
COC(=O)c1ccsc1NC(=O)CCS(=O)(=O)c1ccccc1,11.2,/,10µM*,-0.9%,/,7.6%
COc1ccccc1CN1CCC(CNS(=O)(=O)c2cc(-c3onc(C)c3C)ccc2OC)CC1,20.9,?,3.5%,10µM*,-26.3%,11.5%
O=C(O)c1ccccc1N/N=C\c1ccnc2ccccc12,?,/,0.5%,6.4%,-12.7%,10µM*
COCc1cc(=O)n2c([nH]c3ccccc32)c1C#N,32.0,i,-8.0%,12.9%,-20.2%,/
CC1CC(C)CN(C(=O)c2ccc3ncsc3c2)C1 (stereo not drawn),22.7,i,-1.2%,31.8%,-22.6%,-15.2%
O=C(NCc1cccs1)c1nn(-c2ccccc2F)nc1CO,-66.5*,-23.4%,-2.1%,/,-25.1%,?
O=C(COc1ccc(Cl)cc1Br)NC1CC1,-29.6,/,-10.1%,?,/,14.0%
c1ccc(-c2ccc(-c3cnc4n3CCCCC4)cc2)cc1,-20.2,/,-1.2%,?,8.5%,-6.5%
Cc1nn(-c2cccc(C(F)(F)F)c2)c(Cl)c1/C=N/Nc1cccc(C(=O)O)c1,151.9,i,-3.2%,0.4%,-13.6%,-17.9%
CCOC(=O)C1(CCc2ccccc2)CCN(Cc2c(O)cccc2OC)CC1,-17.8,-29.4%,3.6%,?,-21.8%,31.6µM*
O=S(=O)(c1ccc2c(c1)C(=NO)c1cc(S(=O)(=O)N3CCCCC3)ccc1-2)N1CCCCC1,-101.7*,1.78µM*,13.6%,5.01µM*,1.41µM*,?
CC(=S)/C=C1\Sc2ccccc2N1C,-23.4,i,-23.2%,2.2%,3.8%,/
O=C(Oc1ccc[nH]c1=O)c1cc([N+](=O)[O-])cc([N+](=O)[O-])c1,16.3,1.7%,79.4µM*,2.6%,-8.1%,-14.1%
Cc1ccc(C(C(=O)NC(C)(C)C)N(CC2CCCO2)C(=O)c2csnn2)cc1 (stereo not drawn),-0.2,i,-7.8%,6.2%,-1.0%,-3.6%
NC(Cc1ccc(Cl)cc1)c1csc(NC(=O)Nc2ccccc2)n1 (stereo not drawn),14.4,?,/,/,?,-27.1%
Cc1c(CN2CCC(Oc3ccc(C(=O)N4CCCCC4)cc3)CC2)cnn1C,-7.1,-8.6%,5.7%,-3.0%,-10.3%,-5.9%
Cc1ccc(OCC(=O)NCc2ccco2)c([N+](=O)[O-])n1,96.2,-2.3%,/,-10.8%,-15.5%,5.5%
COc1cc2c(cc1NC(=O)c1cccc(S(=O)(=O)N(C)C)c1)oc1ccccc12,-22.9,?,-7.6%,1.41µM*,?,21.2%
SMILES,HCMV antiviral,Vaccinia mCherry,Sm TGR block,HCV inhibitor,Vaccinia Venus,FMDV inh
Oc1ccc(Nc2ccc3ccccc3c2)cc1,-5.9,-2.7%,/,-23.5%,6.1%,60.3%
COC(=O)c1c(NC(=O)c2ccco2)sc2c1CCN(C(C)C)C2,6.4,/,-32.6%,-23.0%,/,?
Cc1ccc(-c2ccc(CCC(=O)O)n2CC(=O)O)cc1,/,i,17.8µM*,7.7%,-7.3%,/
CN(c1ccccc1)S(=O)(=O)c1ccc(C(=O)OCC(=O)NCc2ccco2)cc1,-1.0,/,25.1µM*,22.4%,-8.8%,-11.9%
Cc1ccc(Nc2nc(-c3c(C)nc4ncccn34)cs2)cc1,8.0,?,-23.0%,?,?,?
O=C1CSC(=Nc2cc(Cl)ccc2Cl)N1,-34.0,/,?,4.3%,/,-23.1%
COCC(C)n1c(-c2ccc3c(c2)NC(=O)CO3)csc1=Nc1ccc(OC(F)F)cc1 (stereo not drawn),-88.2*,?,-8.9%,10µM*,?,20µM*
O=C(O)c1ccc(N/N=C/c2ccc(-c3ccc(Br)cc3)o2)cc1,14.6,11.2µM*,-1.6%,8.2%,?,1.7%
CC1C(=O)N2CCCc3cc(NS(=O)(=O)c4ccc([N+](=O)[O-])cc4)cc1c32 (stereo not drawn),-12.8,-26.8%,-19.0%,-2.9%,-27.3%,-5.9%
Cc1c(C(=O)Nc2ccc3c(c2)OCCO3)sc2ncnc(N3CCCCC3C)c12 (stereo not drawn),?,/,4.3%,11.2µM*,/,?
O=C(Cn1ccc(NC(=O)OCc2ccccc2)nc1=O)NCCCc1ccccc1,25.6,?,-2.6%,-1.6%,-18.3%,-5.3%
COc1ccc(COC(=O)CCS(=O)(=O)c2ccc(C)cc2)cc1,4.1,-11.5%,-20.2%,-16.3%,-2.8%,-12.0%
CC1=CC(C)CC(C)OC(=O)CC(c2ccc(O)cc2)NC(=O)C(Cc2c(Br)[nH]c3ccccc23)N(C)C(=O)C(C)NC(=O)C(C)C1 (stereo not drawn),-97.7*,31.6µM*,/,?,35.5µM*,-26.9%
CCN(CC)CCNC(=S)Nc1ccc2nc(N3CCN(C)CC3)cc(C)c2c1,-15.9,-15.7%,-23.0%,?,-27.0%,-3.8%
Cc1ccc(-c2cc3nn(-c4ccccc4)c(N)c3c(=O)o2)cc1,-11.9,/,-22.6%,10µM*,/,-27.7%
CC(C)c1csc2nc3n(c(=O)c12)CCCCC3,-5.7,i,/,-10.9%,-19.6%,-3.7%
CC1CCc2sc(C(=O)N/N=C/c3ccc(O)cc3)cc2C1 (stereo not drawn),-63.9*,?,-1.0%,?,-18.3%,8.9%
O=C(OCc1cn([C@H]2C[C@H](c3ccccc3)N(CC3CCCCC3)C[C@@H]2O)nn1)c1ccccc1,3.4,?,/,/,-15.3%,-1.3%
CCc1ccc2[nH]c3nc(SCc4nnc(-c5ccccc5)o4)nnc3c2c1,-27.8,-13.6%,11.1%,20.6%,-14.2%,-2.2%
O=C(Cn1ccc(NC(=O)OCc2ccccc2)nc1=O)NCCc1c[nH]c2ccccc12,32.2,i,-30.9%,2.82µM*,-9.0%,-25.8%

# Source: PubChem
